Results published in PubChem BioAssay (NCATS).
Records with an inconclusive call do not appear. Activity calls are given as the source filed them. Unless noted, calls come from the whole dose curve; as a rule, active = well fitted curve in the direction sought with a large enough effect; inconclusive = small, poorly fitted or top-dose-only effect, or another doubt; inactive = no such curve, though single readings can be large; an effect the other way counts as inactive or inconclusive.

Assays:
[1] = NS1 protein of Zika virus - qHTS assay to identify small molecule inhibitors in human HEK 293 cells (AID 1347053); settings: HEK293 ZIKV MR766 infection, NS1 TR-FRET, 24 h; series mostly up to 46.1 µM;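 note: plate controls were infected untreated cells for no effect and uninfected cells for full effect; nearly all actives have a fitted effect of over 55% in size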
In short: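 Compound-treated (1 h pre-infection) HEK 293 cells infected with ZIKV MR766, MOI = 0.5; after 24 h at 37 C, NS1 read by TR-FRET; data normalized to uninfected and infected controls.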

[2] = molecular target: T1, Tyrosine-protein phosphatase non-receptor type substrate 1 (Homo sapiens) + Leukocyte surface antigen CD47 (Homo sapiens) (UniProt P78324+Q08722); test: CD47-SIRPalpha protein protein interaction - LANCE assay qHTS validation (AID 1347057; active = well fitted curve in the direction sought with a large enough effect in the signal ratio, with a control signal flat, not every such curve was filed as active; the % refers to the signal ratio); settings: Recombinant CD47-His / biotin-SIRPalpha, TR-FRET ratio; series mostly up to 38.3 µM
In short: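 Inhibition of soluble CD47/SIRPalpha ectodomain association by titrated compounds, measured as 665/615 nm time-resolved FRET ratio after sequential 30 min room-temperature incubations.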

[3] = molecular target: T1, Tyrosine-protein phosphatase non-receptor type substrate 1 (Homo sapiens) + Leukocyte surface antigen CD47 (Homo sapiens); test: CD47-SIRPalpha protein protein interaction - Alpha assay qHTS validation (AID 1347059); settings: AlphaScreen CD47-His/biotin-SIRPalpha binding, LOPAC; series mostly up to 38.3 µM;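 note: bead proximity luminescence from CD47 binding SIRPalpha after compound preincubation with SIRPalpha; % is set by controls: 0 for no effect and ±100 for the full control effect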
In short: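 AlphaScreen signal between CD47-His (12.5 nM) and biotin-SIRPalpha (25 nM) soluble extracellular domains, bead-captured via Ni-NTA and streptavidin. Compounds, in 7-point titrations, met SIRPalpha 30 min before CD47; PBS pH 7.4 with 0.05% IGEPAL.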

[4] = molecular target: Parathyroid hormone/parathyroid hormone-related peptide receptor (Homo sapiens) (UniProt Q03431); test: qHTS for PTHR1 Agonists: Optimization Screen against the NCGC LOPAC library (AID 1347079); settings: HEK293 GP2 PTHR1 GloSensor cAMP luminescence, 1 h; series mostly up to 57.1 µM;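 note: GloSensor cAMP luminescence in HEK-293 GP2 cells expressing human PTHR1 with IBMX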; note: potency is the fitted concentration of half-maximal effect
In short: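 HEK-293 GP2 cells, PTHR1 + GloSensor cAMP; 3000 cells/well, o/n. Luciferin + IBMX 0.5mM each (stock), 1 hr 37C. Cpd titration, 1 hr 37C. Lum after 15 min RT. Ctrl M-PTH(1-15) top 10uM.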

[5] = molecular target: N-terminal Xaa-Pro-Lys N-methyltransferase 1 (Homo sapiens) (UniProt Q9BV86); test: qHTS Assay for Inhibitors of N-terminal methyltransferase 1 (NTMT1): LOPAC validation of the NTMT1 SAHH-coupled ThioGlo3 Assay (AID 1347143); settings: recombinant NTMT1, SAHH-coupled ThioGlo3 fluorescence; series mostly up to 114 µM;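 note: SAH from peptide methylation measured as thiol fluorescence via SAHH coupling and ThioGlo3; nearly all actives have a fitted effect of over 70% in size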; note: potency is the fitted concentration of half-maximal effect
In short: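 NTMT1 125nM + cpds (various conc.), 1 min RT; add SAM 100uM/SAHH 10uM/ThioGlo3 15uM (addition mix). SAHH-coupled thiol detection, Ex340/Em450, t0 and 30 min RT; signal normalized to background. LOPAC 1280-cpd pilot.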

[6] = system: Zika virus NS2B-NS3 protease; test: Primary screen GU AMC qHTS for Zika virus inhibitors (AID 1347154); settings: Zika NS2B-NS3 unlinked protease, AMC fluorogenic substrate; series mostly up to 54.1 µM;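 note: 0% = no-inhibitor control and -100% = no-enzyme control; nearly all actives have a fitted effect of over 70% in size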
In short: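 Fluorogenic AMC-substrate cleavage by noncovalent NS2B-NS3 protease complex (25 nM, pH 8.0 Tris buffer with Tween 20) followed for 15 minutes at room temperature (~20% conversion). Percent inhibition from ex340/em450 signal change, fitted by 4-parameter Hill equation.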

[7] = system: Zika virus NS2B-NS3 protease (unlinked); test: Optimization of GU AMC qHTS for Zika virus inhibitors: Unlinked NS2B-NS3 protease assay (AID 1347151); settings: recombinant ZIKV NS2B-NS3 protease, fluorogenic AMC substrate; series mostly up to 52.5 µM; note: nearly all actives have a fitted effect of over 80% in size; note: potency is the fitted concentration of half-maximal effect
In short: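 Noncovalent complex of NS2B hydrophilic domain and NS3 protease domain, 25 nM final, in 10 mM Tris-HCl pH 8.0, 0.01% Tween 20. AMC fluorescence change over 15 min at room temperature was fitted to a 4-parameter Hill equation.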

[8] = molecular target: Lysine-specific demethylase 5B (Homo sapiens) (UniProt Q9UGL1); test: Optimization screen for KDM5B Histone Demethylases FDH coupled qHTS against the LOPAC library (AID 1347166); settings: KDM5B demethylation, FDH-coupled NADH fluorescence (FDH is formaldehyde dehydrogenase); at 57.5 µM (top of the series); note: 0% is about no effect
In short: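 KDM5BDeltaAP (200nM final) in 50mM HEPES pH 7.5, 0.01% Tween-20 was preincubated with compound for 10 min at room temperature. A substrate mix of 12.5uM H3K4Me3, 25uM a-ketoglutarate, ascorbate, Fe2+, NAD+ and formaldehyde dehydrogenase was then added. NADH fluorescence (340/450 nm) was read initially and after 30 min.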

[9] = molecular target: T1, Tyrosine-protein phosphatase non-receptor type substrate 1 (Homo sapiens) + Leukocyte surface antigen CD47 (Homo sapiens); test: CD47-SIRPalpha protein protein interaction - HTRF assay qHTS validation (AID 1347058; active = well fitted curve in the direction sought with a large enough effect in the signal ratio, not every such curve was filed as active; the % refers to the signal ratio; note: 0% is about no effect); settings: TR-FRET HTRF CD47-His / biotin-SIRPalpha binding, ratio 665/615; series mostly up to 38.3 µM
In short: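 Soluble extracellular domains (6His-CD47, Avi-tag-biotinylated SIRPalpha) in PBS pH 7.4 with 0.05% IGEPAL CA-630. Compounds were preincubated 30 min at RT with CD47 and anti-His-Eu, then SIRPalpha and SAV-XL665 were added. TR-FRET 665/615 ratio.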

[10] = system: Zika virus NS2B-NS3 protease (linked construct); test: Primary screen NINDS Rhodamine qHTS for Zika virus inhibitors (AID 1347160); settings: purified NS2B-NS3 protease, Rhodamine110 substrate fluorescence; series mostly up to 227 µM; note: % is set by controls: 0 for no effect and ±100 for the full control effect; nearly all actives have a fitted effect of over 55% in size
In short: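 Single-chain NS2B-NS3 protease, 25 nM, pH 8.0; compounds preincubated 15 min. Activity: Rhodamine110 release from 1.5 microM substrate over 15 min, room temperature, data fitted to 4-parameter Hill.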

[11] = molecular target: Furin (Homo sapiens) (UniProt P09958); test: Furin counterscreen qHTS for Zika virus inhibitors (AID 1347149); settings: furin enzymatic counterscreen, fluorogenic substrate; series mostly up to 57.5 µM;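 note: purified recombinant full-length human furin enzyme at 5 nM; fluorescence gain from furin cutting a BOC-RVRR-AMC peptide substrate over 15 min; top concentration of the series differs between compounds; plate controls were no-inhibitor control for no effect and no-enzyme control for full effect; nearly all actives have a fitted effect of over 70% in size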
In short: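 Counterscreen measures cleavage of 2 microM BOC-RVRR-AMC, below its ~15 microM Km, by 5 nM full-length human furin at pH 7.0 after a 15-min compound preincubation. Inhibition derives from the 15-min fluorescence increase at 37C.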

[12] = ZIKV-mCherry secondary qHTS for Zika virus inhibitors (AID 1347158); settings: Vero cells, ZIKV-mCherry infection imaging, 48-72 h; series mostly up to 49.2 µM; note: top concentration of the series differs between compounds
In short: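 Compounds were tested in Vero monkey kidney cells infected with recombinant mCherry-expressing Zika virus at MOI 1 for 48-72 h at 37 °C. Fixed cells were nuclear-stained and imaged, and infection rate was taken as the fraction of mCherry-positive cells.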

[13] = Confirmatory screen NINDS Rhodamine qHTS for Zika virus inhibitors (AID 1347161); settings: purified enzyme assay, Rhodamine110 substrate fluorescence, 15 min; series mostly up to 114 µM; note: potency is the fitted concentration of half-maximal effect; nearly all actives have a fitted effect of over 60% in size
In short: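 Purified linked NS2B-NS3 protease (NS2B hydrophilic domain joined to NS3 protease by flexible linker), 25 nM in 10 mM Tris-HCl pH 8.0, 0.01% Tween 20. Compounds titrated, 15 min preincubation at room temperature; 1.5 microM Rhodamine110 substrate, FITC fluorescence change over 15 min.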

[14] = system: Zika virus NS2B-NS3 protease (linked construct); test: 384 well plate NINDS Rhodamine confirmatory qHTS for Zika virus inhibitors (AID 1347164); settings: rhodamine-110 peptide substrate fluorescence; series mostly up to 100 µM;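 note: fluorescence from protease cleavage of Ac-LKRR-rhodamine 110 substrate; potency is the fitted concentration of half-maximal effect; nearly all actives have a fitted effect of over 65% in size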
In short: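 Linked protease at a final 5 nM, 30 nM or 60 nM was preincubated ~15 min with compounds, then given 10 microM Ac-LKRR-Rhodamine 110. Fluorescence (ex 485/em 538 nm) after 25 min in the dark at room temperature.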

[15] = Vero cells viability qHTS for Zika virus inhibitors (AID 1347167); settings: cytotoxicity counter-screen (Zika); series mostly up to 45.9 µM; note: % is set by controls: 0 for no effect and ±100 for the full control effect
In short: (§1)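 Luminescent ATP readout (CellTiter Glo) after 30 min at 37 degrees C gives viability; cells in DMEM + 4% FBS were treated 24 to 48 hours with compound, following overnight attachment.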

[16] = HepG2 cells viability qHTS for Zika virus inhibitors (AID 1347168); settings: Zika counter-screen; series mostly up to 45.9 µM; note: % is set by controls: 0 for no effect and ±100 for the full control effect
In short: as §1

Chain of Lysine-specific demethylase 5B (Homo sapiens) (Q9UGL1 whole entry, looked up): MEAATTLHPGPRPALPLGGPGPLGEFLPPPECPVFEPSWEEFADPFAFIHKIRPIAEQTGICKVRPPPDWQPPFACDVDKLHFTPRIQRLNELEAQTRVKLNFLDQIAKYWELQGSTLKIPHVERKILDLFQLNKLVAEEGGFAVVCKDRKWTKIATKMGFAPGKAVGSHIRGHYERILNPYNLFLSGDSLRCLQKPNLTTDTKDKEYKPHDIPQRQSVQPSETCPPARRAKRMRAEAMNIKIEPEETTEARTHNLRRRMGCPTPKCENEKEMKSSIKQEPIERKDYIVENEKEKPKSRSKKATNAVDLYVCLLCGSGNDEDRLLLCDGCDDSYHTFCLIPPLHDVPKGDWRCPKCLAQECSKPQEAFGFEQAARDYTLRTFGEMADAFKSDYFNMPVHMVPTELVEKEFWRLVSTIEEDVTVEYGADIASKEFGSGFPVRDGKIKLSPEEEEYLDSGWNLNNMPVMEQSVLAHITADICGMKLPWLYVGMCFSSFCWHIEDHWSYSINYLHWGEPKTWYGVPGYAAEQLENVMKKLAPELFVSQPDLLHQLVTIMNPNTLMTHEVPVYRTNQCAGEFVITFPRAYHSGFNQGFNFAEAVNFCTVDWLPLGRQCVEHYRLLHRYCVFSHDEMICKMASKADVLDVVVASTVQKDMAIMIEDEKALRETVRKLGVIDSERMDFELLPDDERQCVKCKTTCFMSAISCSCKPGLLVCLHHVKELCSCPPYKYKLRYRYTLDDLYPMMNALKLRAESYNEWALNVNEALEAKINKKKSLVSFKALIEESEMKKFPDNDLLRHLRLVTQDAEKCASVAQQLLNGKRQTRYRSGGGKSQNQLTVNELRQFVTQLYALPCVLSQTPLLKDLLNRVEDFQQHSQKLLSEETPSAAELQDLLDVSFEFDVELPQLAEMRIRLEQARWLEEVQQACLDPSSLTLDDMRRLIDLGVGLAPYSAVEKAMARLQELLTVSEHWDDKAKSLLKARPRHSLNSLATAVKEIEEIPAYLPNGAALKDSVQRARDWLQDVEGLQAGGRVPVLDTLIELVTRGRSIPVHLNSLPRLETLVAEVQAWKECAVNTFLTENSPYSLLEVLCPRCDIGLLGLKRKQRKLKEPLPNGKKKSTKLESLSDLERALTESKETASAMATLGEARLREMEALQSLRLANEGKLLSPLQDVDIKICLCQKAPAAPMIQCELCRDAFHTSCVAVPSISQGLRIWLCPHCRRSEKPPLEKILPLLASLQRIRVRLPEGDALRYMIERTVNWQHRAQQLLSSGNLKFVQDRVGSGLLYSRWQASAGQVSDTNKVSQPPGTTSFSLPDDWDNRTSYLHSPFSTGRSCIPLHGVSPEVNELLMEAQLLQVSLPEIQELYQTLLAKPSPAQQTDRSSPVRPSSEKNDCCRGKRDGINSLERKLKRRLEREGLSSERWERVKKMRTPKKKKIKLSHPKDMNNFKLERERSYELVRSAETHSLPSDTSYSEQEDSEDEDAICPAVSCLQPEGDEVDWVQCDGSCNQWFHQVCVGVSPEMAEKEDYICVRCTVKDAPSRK
Chain of Parathyroid hormone/parathyroid hormone-related peptide receptor (Homo sapiens) (Q03431 whole entry, looked up): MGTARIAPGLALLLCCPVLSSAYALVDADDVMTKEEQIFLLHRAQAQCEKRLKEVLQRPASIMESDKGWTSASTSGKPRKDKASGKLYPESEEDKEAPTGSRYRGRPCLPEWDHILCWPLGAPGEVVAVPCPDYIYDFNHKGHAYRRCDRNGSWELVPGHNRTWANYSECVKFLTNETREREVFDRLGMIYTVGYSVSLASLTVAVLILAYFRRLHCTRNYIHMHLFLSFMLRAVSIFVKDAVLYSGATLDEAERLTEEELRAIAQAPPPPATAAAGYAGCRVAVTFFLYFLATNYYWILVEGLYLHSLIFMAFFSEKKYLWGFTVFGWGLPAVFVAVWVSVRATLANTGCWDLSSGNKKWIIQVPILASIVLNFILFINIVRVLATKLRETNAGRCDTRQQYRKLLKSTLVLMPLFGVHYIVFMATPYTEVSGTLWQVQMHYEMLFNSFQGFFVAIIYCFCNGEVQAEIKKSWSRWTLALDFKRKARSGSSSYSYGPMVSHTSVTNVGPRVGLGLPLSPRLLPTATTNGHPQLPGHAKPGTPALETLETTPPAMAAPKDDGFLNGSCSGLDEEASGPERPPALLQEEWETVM
Chain of N-terminal Xaa-Pro-Lys N-methyltransferase 1 (Homo sapiens) (Q9BV86 whole entry, looked up): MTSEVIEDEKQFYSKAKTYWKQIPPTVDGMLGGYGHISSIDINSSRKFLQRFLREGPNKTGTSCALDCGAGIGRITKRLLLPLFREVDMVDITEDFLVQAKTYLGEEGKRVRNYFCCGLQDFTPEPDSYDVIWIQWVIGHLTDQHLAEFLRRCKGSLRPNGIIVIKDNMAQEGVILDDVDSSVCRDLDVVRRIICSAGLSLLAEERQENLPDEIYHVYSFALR
T1 sequence (P78324 whole entry, looked up, the tested form may be a part): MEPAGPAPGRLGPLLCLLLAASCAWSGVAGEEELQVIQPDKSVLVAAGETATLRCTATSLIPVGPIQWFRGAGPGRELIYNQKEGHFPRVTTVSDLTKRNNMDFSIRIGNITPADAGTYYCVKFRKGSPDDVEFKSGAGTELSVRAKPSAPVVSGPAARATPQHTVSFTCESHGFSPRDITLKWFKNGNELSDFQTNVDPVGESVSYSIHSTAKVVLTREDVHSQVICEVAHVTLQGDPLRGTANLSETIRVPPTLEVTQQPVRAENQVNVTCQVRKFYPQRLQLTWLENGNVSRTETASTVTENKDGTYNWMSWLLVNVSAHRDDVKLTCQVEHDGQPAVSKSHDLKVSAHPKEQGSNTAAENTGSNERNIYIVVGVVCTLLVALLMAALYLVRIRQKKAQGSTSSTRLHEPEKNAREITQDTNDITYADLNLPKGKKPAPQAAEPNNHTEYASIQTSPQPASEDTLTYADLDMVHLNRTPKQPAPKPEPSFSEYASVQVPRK
T1 sequence (Q08722 whole entry, looked up, the tested form may be a part): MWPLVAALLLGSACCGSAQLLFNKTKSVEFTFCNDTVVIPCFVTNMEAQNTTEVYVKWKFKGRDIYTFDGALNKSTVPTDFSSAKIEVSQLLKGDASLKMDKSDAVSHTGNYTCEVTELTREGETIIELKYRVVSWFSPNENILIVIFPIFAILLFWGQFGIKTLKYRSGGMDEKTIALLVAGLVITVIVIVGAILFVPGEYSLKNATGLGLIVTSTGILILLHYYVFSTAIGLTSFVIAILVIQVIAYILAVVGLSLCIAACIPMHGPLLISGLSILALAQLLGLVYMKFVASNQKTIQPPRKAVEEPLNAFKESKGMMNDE
Chain of Furin (Homo sapiens) (P09958 whole entry, looked up): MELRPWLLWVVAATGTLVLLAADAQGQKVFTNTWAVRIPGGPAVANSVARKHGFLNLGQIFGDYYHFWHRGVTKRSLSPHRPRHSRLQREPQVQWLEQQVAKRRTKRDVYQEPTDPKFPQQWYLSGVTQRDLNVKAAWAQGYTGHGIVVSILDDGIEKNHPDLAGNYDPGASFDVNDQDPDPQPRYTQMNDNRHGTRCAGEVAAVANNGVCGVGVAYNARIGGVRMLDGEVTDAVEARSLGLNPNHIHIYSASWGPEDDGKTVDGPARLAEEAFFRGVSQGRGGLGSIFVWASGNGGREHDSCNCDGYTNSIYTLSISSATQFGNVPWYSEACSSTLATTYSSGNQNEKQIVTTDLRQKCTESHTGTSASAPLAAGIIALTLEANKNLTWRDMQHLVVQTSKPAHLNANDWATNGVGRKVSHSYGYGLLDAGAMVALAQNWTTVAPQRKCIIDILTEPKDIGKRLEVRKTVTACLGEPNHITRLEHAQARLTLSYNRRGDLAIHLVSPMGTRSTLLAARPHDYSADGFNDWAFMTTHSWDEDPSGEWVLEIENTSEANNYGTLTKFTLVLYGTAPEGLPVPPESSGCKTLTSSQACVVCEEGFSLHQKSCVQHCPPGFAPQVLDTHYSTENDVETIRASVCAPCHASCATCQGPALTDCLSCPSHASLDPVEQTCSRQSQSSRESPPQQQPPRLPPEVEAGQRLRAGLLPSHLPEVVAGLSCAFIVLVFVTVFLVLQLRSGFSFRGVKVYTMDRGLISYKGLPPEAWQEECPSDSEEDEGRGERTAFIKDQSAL

c1ccc2nc(C3=NCCN3)ccc2c1
active: Potency [4] 26.7 µM
inactive: Potency [1] | Potency [2] | Potency [3] | Potency [5] | Potency [6]

Cc1ccc2c(c1)C(N1CCN(C)CC1)=Nc1cccnc1N2
inactive: Potency [1] | Potency [2] | Potency [3] | Potency [5] | Potency [7] | activity, negative = inhibition [8] -6.11%

N[C@@H](CCCC(=O)O)C(=O)O
inactive: Potency [1] | Potency [2] | Potency [3] | Potency [4] | Potency [5] | Potency [7] | activity, negative = inhibition [8] -3.82%

c1ccc(C(NCc2cccnc2)(c2ccccc2)c2ccccc2)cc1
inactive: Potency [1] | Potency [2] | Potency [3] | Potency [4] | Potency [5] | Potency [7] | Potency [6] | activity, negative = inhibition [8] -13.8%

CCCn1c(=O)c2[nH]c(-c3ccc(S(=O)(=O)O)cc3)nc2n(CCC)c1=O
inactive: Potency [1] | Potency [4] | Potency [5] | activity, negative = inhibition [8] 2090%

O=C(O)Cc1c[nH]c2ccc(O)cc12
active: Potency [5] 56.2 µM
inactive: Potency [2] | outcome [9] | Potency [3] | Potency [4] | outcome [10]

Nc1ccc(-c2nc3ccc(-c4nc5ccc(N)cc5[nH]4)cc3[nH]2)cc1
active: Potency [5] 56.2 µM | Potency [7] 26.7 µM
inactive: Potency [1] | Potency [4]

CN(C)S(=O)(=O)c1ccc2c(c1)/C(=C/c1cc3c([nH]1)CCCC3)C(=O)N2
inactive: Potency [1] | Potency [3] | Potency [4] | Potency [5] | activity, negative = inhibition [8] -8.97%

O=c1cc(-c2ccccc2)[nH]c2nc(Cl)ccc12
active: Potency [5] 79.4 µM | Potency [7] 11.9 µM
inactive: Potency [1] | Potency [4]

O=c1[nH]c(=S)[nH]c(-c2ccccc2)c1Cc1c(O)ccc2ccccc12
inactive: Potency [1] | outcome [9] | Potency [4] | Potency [11] | Potency [12] | activity, negative = inhibition [8] -27.4% | Potency [15] | outcome [16]
active: Potency [5] 79.4 µM | Potency [13] 3.49 µM | Potency [14] 70.8 µM

CCCCCCC/C=C\CCCCCCCCC(=O)O
active: Potency [7] 21.2 µM
inactive: Potency [1] | outcome [9] | Potency [3] | Potency [4] | Potency [5] | activity, negative = inhibition [8] -29.9%

Cc1cccc(C)c1OCC(N)C(C)C (centres undefined)
active: Potency [5] 50.1 µM
inactive: Potency [1] | outcome [9] | Potency [3] | Potency [7] | activity, negative = inhibition [8] -17.4%

CN1CCN(c2nc3cc(C(F)(F)F)ccc3n3cccc23)CC1
inactive: Potency [1] | outcome [2] | Potency [4] | Potency [6]
active: Potency [5] 39.8 µM
